# Test results reported in PubChem BioAssay AID1117319 (Southern Research Institute, 2015).
# “And” between values parts separate entries of the source, which are not always exact repeats. Equal entries are not always repeated. Hit rate of the full screen: of about 260,000 compounds, about 1,500 (0.58%) were called active. Inconclusive results (about 5%) are left out. Only a sample is shown. Entries with a potency or affinity are not part of this list. Values without a mark were called inactive.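 The calls were made as follows: active = inhibition above a set limit at one or more doses, reproduced on every date tested; inconclusive = results disagree between test dates, or hit never tested in dose response; inactive = the rest.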
# Molecular target: Virion infectivity factor (Human immunodeficiency virus type 1 group M subtype B (isolate BH10)) + Virion infectivity factor (Human immunodeficiency virus type 1 group M subtype B (isolate BRU/LAI)) + Virion infectivity factor (Human immunodeficiency virus type 1 group M subtype B (isolate PCV12)) + Virion infectivity factor (Human immunodeficiency virus type 1 group M subtype B (isolate HXB2)) + DNA dC->dU-editing enzyme APOBEC-3G (Homo sapiens) (UniProt P69720+P69721+P69722+P69723+Q9HC16)
# Assay: inhibitors of Vif binding to APOBEC3G peptide, primary screen, biochemical, TR-FRET, GST-Vif 1-94, biotin-A3G peptide, dose response retest (AID 1117319);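 also: Vif residues 1-94 fused to GST binding biotinylated APOBEC3G peptide 110-148; 0% = full assay without inhibitor and 100% = GST in place of GST-Vif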
# Details: active compounds read high
row,SMILES,inhibition
1,CN(CCC#N)C(=O)CC(Cc1ccccc1)C1CCOC(C)(C)C1 (configuration not stated),28.5%
2,CCCn1cnc2cc(NCc3ccccc3O)ccc21,-2.34%
3,CCn1cnc2cc(NCc3ccncc3)ccc21,18.7%
4,CC(C)n1cnc2cc(NCc3ccccn3)ccc21,14.4%
5,CCCn1cnc2cc(NCc3ccc(Br)cc3)ccc21,-8.23%
6,CCNC(=S)NCCN1CCCCC1,-5.58%
7,CC(=O)Nc1ccc(NC(=O)Cn2cc3c(n2)CCCC3)cc1,-2.34%
8,Cc1cc(C)cc(NC(=O)Cn2cc3c(n2)CCCCC3)c1,0.97%
9,Cc1cc(C)c2c(N)c(-c3nc4ccccc4[nH]3)sc2n1,1.28%
10,O=C1CSC(=S)N1c1ccccc1,-4.55%
11,CCN(CC)c1ccc(N2C(=O)CSC2=S)cc1,-8.43%
12,Cc1ccc(S(=O)(=O)Nc2cccc(C(=O)N3CCCC3)c2)cc1F,3.33%
13,O=c1oc2c3c4c(cc2c(C(F)(F)F)c1CCN1CCOCC1)CCCN4CCC3,16.6%
14,CC(C)c1cc(=O)oc2c3c4c(cc12)CCCN4CCC3,13.8%
15,N/C(=N\OC(=O)CN1C(=O)c2ccccc2C1=O)c1ccc(Cl)cc1,-10.1%
16,COc1ccc(N2CCN(C(=O)COC(=O)c3oc4ccc(OC)cc4c3C)CC2)cc1,1.73%
17,COc1ccc(NC(=O)C(NC(C)=O)C(=O)NCc2ccccc2)cc1 (configuration not stated),2.8%
18,O=C(Nc1ccn(-c2ccccc2)n1)c1ccc(Cl)cc1,-12.3%
19,CC(=O)Nc1ccn(-c2ccccc2)n1,15.9%
20,COc1ccc(S(=O)(=O)N(CC(=O)NCc2ccco2)C2CCCCC2)cc1OC,24%
21,COC(=O)c1cc([N+](=O)[O-])c(C)c(C)n1,-2.89%
22,CCN1CCc2c(C#N)c(N3CCCCC3)nc(NCc3ccccc3)c2C1,25.2%
23,CCN1CCc2c(C#N)c(N3CCOCC3)nc(NCc3ccccc3)c2C1,13.6%
24,CCCc1c(C)[nH]c2ccccc2c1=O,6.62%
25,CC1=NN(c2ccc(Cl)c(C(=O)O)c2)C(=O)/C1=C\c1ccc(-c2ccc(C(=O)O)cc2)o1,1.61%

row,SMILES,inhibition
1,CC1=NN(c2ccc(C)cc2)C(=O)/C1=C\C=C\c1ccccc1,-3.38%
2,CC1=NN(c2ccc(Cl)c(C(=O)O)c2)C(=O)C1,29.9%
3,CC1=NN(c2cccc(C(=O)O)c2)C(=O)/C1=C\C=C/c1ccccc1,29.5%
4,O=C(CSc1nnc(CCCO)n1-c1ccccc1)Nc1nccs1,-0.69%
5,CCOc1cc(CNCCO)cc(Br)c1OCc1ccc(Cl)cc1,-0.39%
6,Nc1cc(=O)nc(SCC(=O)Nc2ccccc2Cl)n1-c1ccccc1,-1.2%
7,Cc1ncsc1CCSc1nc2ccccc2c(=O)n1C,-1.02%
8,COc1cc(OC)cc(C(=O)Nc2cccnc2)c1,7.36%
9,COc1ccc(S(=O)CC(=O)Nc2ccccc2Cl)cc1 (configuration not stated),-2.59%
10,CCN(CC)c1ccc(C=Nc2ccc(C#N)cc2)c(O)c1,-0.77%
11,CCN(CC)c1ccc(C=Nc2ccccc2C)c(O)c1,-5.2%
12,CCN(CC)c1ccc(C=Nc2ccccc2)c(O)c1,29.3%
13,CCN(CC)c1ccc(C=Nc2cc(C)cc(C)c2)c(O)c1,9.03%
14,COc1nnc(-c2ccc(C)c(S(=O)(=O)NC(C)C)c2)c2ccccc12,-9.93%
15,COc1ccc(C2=NC(CO)(CO)CO2)cc1,-8.98%
16,O=C(Nc1ccc(S(=O)(=O)N2CCCC2)cc1)c1cc(=O)c2ccccc2o1,-4.62%
17,CN(C)CC(=O)N1c2ccccc2Sc2ccc(Cl)cc21,3.03%
18,O=C(CN1CCCc2ccccc21)NCCc1ccc(Cl)cc1,32.1%
19,COc1ccc(CCNC(=O)CN2CCOc3ccccc32)cc1OC,2.79%
20,O=C1C=C(Nc2ccccc2)c2ccccc2C1=O,2.25%
21,NC1=CC(=O)C(=O)c2ccccc21,6.05%
22,COc1cc(-c2nnc(NC(=O)CS(=O)(=O)c3ccc(C)cc3)o2)cc(OC)c1OC,-0.69%
23,COc1cc(NC(=O)CS(=O)(=O)c2ccccc2)cc(OC)c1OC,-4.34%
24,O=[N+]([O-])c1cccnc1N1CCN(c2ccc(F)cc2)CC1,-1.42%
25,COCCCC1CCN(Cc2cn[nH]c2-c2cc(OC)c(OC)c(OC)c2)CC1,-14.3%

row,SMILES,inhibition
1,CSc1ccc(/C=N/Nc2ccc(Cl)c(C(=O)O)c2)cc1,14.3%
2,O=C(O)c1cccc(N/N=C/c2ccc(-c3ccccc3)cc2)c1,6.67%
3,O=C(O)c1cccc(N/N=C/c2ccc(OC(F)(F)F)cc2)c1,0.25%
4,COC(=O)c1ccc(COc2ccccc2/C=N/Nc2cccc(C(=O)O)c2)cc1,9.8%
5,CN(C)S(=O)(=O)N1CCc2ccccc21,28.1%
6,Cc1cc(OCCn2cnc3ccccc3c2=O)ccc1[N+](=O)[O-],3.47%
7,COc1ccc(S(=O)(=O)/N=C2/C=CC(=O)C(C)=C2C)cc1,9.79%
8,O=S(=O)(N=C1C=CC(=NS(=O)(=O)c2ccccc2)c2ccccc21)c1ccccc1,14.1%
9,CCc1ccc(S(=O)(=O)/N=C2\C=C(NS(=O)(=O)c3ccccc3)C(=O)c3ccccc32)cc1,16%
10,CCc1ccc(S(=O)(=O)ON2C(=O)c3ccccc3C2=O)cc1,5.83%
11,Cc1ccc(CNC(=O)CSc2nc(N3CCCCC3)nc(N3CCCCC3)n2)cc1,4.78%
12,COc1ccc(Nc2nc(OC)nc(N3CCOCC3)n2)cc1,-3.38%
13,CC1=C(C(=O)OC2CCCCC2)C(c2cccs2)n2c(nc3ccccc32)N1 (configuration not stated),-7.41%
14,CN1CCc2ccccc2C1C1CCNCC1 (configuration not stated),25.2%
15,CN1CCc2cc3c(c4c2[C@H]1[C@H](O)c1ccccc1-4)OCO3,9.65%
16,CCN(CC)CCn1c2c(c(SCC(=O)NCc3ccccc3)nc1=O)CCCC2,6.08%
17,O=C(NCCCN1CCN(CCCNC(=O)c2cccc([N+](=O)[O-])c2)CC1)c1cccc([N+](=O)[O-])c1,1.34%
18,Cc1nn(C)cc1/C=N/NC(=S)Nc1ccccc1,0.96%
19,C/C(N)=C(/C#N)C(=O)CSc1n[nH]c(-c2ccccc2Br)n1,10.4% and -7.5%
20,CCOC(=O)c1ccccc1NC(=O)[C@@H]1CCCN1C(=O)OC(C)(C)C,3.12%
21,CCN1C(=O)c2ccc(C(=O)NCc3ccc4c(c3)OCO4)cc2C1=O,-10.4%
22,Cc1cc(C(F)(F)F)n2ncc(C(=O)O)c2n1,-3.78%
23,Cc1cc(C(F)(F)F)n2nc(C)c(-c3ccc(Cl)cc3)c2n1,-0.47%
24,CC(C)(C)C1=NN=C2c3ccccc3C(=O)C21 (configuration not stated),6.1%
25,COCOCCn1cc(CN2CCS(=O)(=O)N(Cc3ccc(-c4ccc(Cl)cc4)cc3)C(C)C2=O)nn1 (configuration not stated),1.6%

row,SMILES,inhibition
1,CCOC(=O)c1cc(C)n(-c2c(C)n(C)n(-c3ccccc3)c2=O)c1C,2.99%
2,Cc1cc(C(=O)CC#N)c(C)n1-c1c(C)n(C)n(-c2ccccc2)c1=O,3.73%
3,Cc1onc(-c2ccccc2Cl)c1C(=O)O/N=C(\N)c1ccccc1,-3.35%
4,COc1ccc2c(=O)c3c(=O)n(Cc4ccco4)c(-c4ccco4)nc3oc2c1,6.47%
5,COc1ccc2c(=O)c3c(=O)n(Cc4ccco4)c(-c4ccc(C)cc4)nc3oc2c1,-32.5%
6,COc1ccc2c(=O)c3c(=O)n(Cc4ccco4)c(C(C)C)nc3oc2c1,-5.33%
7,COc1ccc2c(=O)c3c(=O)n(Cc4ccco4)c(-c4ccccc4)nc3oc2c1,-5.44%
8,O=C(O)CCS(=O)(=O)Cc1ccccc1Cl,3.96%
9,CC(C)OC(=O)C1C(=O)CC(C)(O)C(C(=O)OC(C)C)C1c1ccccc1 (configuration not stated),-5.49%
10,O=C(N/N=C/c1c[nH]c2ccccc12)c1ccc([N+](=O)[O-])cc1Cl,2.78%
11,CCCCC(=O)NC(=S)Nc1ccccc1N1CCCCC1,1.96%
12,Cc1nc(SCC(=O)c2ccc(F)c(F)c2)[nH]c(=O)c1Oc1ccc(F)cc1,-1.47%
13,Cc1cc(N2C(=O)C(O)=C(C(=O)c3ccco3)C2c2ccc(O)cc2)no1 (configuration not stated),-5.88%
14,COc1cc(C2C(C(=O)c3ccc(C)o3)=C(O)C(=O)N2c2cc(C)on2)cc(Br)c1O (configuration not stated),19.3%
15,COC(=O)c1ccc(COc2nc(C)cc(C)c2C#N)o1,2.74%
16,CCN(CC)S(=O)(=O)c1ccc(N2CCOCC2)c(NC(=O)CCC2CCCCC2)c1,-9.59%
17,COc1ccc(N2CCN(C(=O)CSc3ccccc3)CC2)cc1,30.3%
18,Cc1occc1-c1nnc(SCC(=O)N2CCN(c3ccc(F)cc3)CC2)n1C,8.11%
19,CCn1c(SCC(=O)N2CCN(c3ccccc3)CC2)nnc1-c1ccoc1C,7.37%
20,O=C(O)c1ccccc1C(=O)N1CCN(c2ccccc2)CC1,3.73%
21,O=C(c1ccccc1C(=O)N1CCN(c2ccccc2)CC1)N1CCN(c2ccccc2)CC1,3.97%
22,O=C(CCSc1ccccc1)N1CCN(c2ccccc2)CC1,-3.65%
